Screen size: about 39,000 compounds; about 3,300 (8.5%) were called active. This is one part of a sample in which actives are shown more often than they occur.

For the assay, the system named is HepG2. The experiment in a line: cytotoxicity call (relative viability < 0.9). As to conditions: 10 µM.
Turning to `C[C@@H]1CN([C@@H](C)CO)C(=O)c2cc(NC(=O)c3ccccc3)ccc2O[C@@H](C)CCCCO[C@@H]1CN(C)CC1CCCCC1`, the cytotoxicity call is “inactive”. In the case of `CCCNC(=O)c1cc2c(c(-c3cccc(-c4cc5ccccc5o4)c3)n1)[C@H](CCO)N(C(=O)NC(C)C)C2`, the cytotoxicity call is “inactive”. As for `C[C@@H]1CN([C@H](C)CO)C(=O)Cc2cc(NS(C)(=O)=O)ccc2O[C@@H]1CN(C)C(=O)Nc1ccc2c(c1)OCO2`, the entry is “inactive”. As for `O=C(OCc1ccccc1)c1ccccc1`, the entry is “active”; as for `O=C(C[C@@H]1CC[C@@H](NC(=O)CN2CCOCC2)[C@H](CO)O1)NCCc1ccncc1`, “inactive”.

On to `Cc1ccc2sc(C)nc2c1`, for which the cytotoxicity call is “inactive”. As for `Cc1ccc(S(=O)(=O)N2C[C@H](O)COC[C@H]3O[C@@H](CC(=O)NCc4ccc5c(c4)OCO5)CC[C@@H]32)cc1`, the entry is “inactive”; as for `c1ccc2c(c1)Cn1nnnc1-2`, “inactive”; as for `C[C@@H]1CN([C@@H](C)CO)C(=O)c2cc(NC(=O)c3ccccc3)ccc2O[C@@H](C)CCCCO[C@@H]1CN(C)Cc1ccc2c(c1)OCO2`, “inactive”. As for `CC(C)N1C[C@@H](C)[C@H](CN(C)S(=O)(=O)c2ccc(F)cc2)OCCCC[C@H](C)Oc2ccc(NC(=O)Nc3ccccc3)cc2C1=O`, the entry is “inactive”; as for `C[C@@H]1CN([C@H](C)CO)C(=O)c2cc(NC(=O)Nc3ccccc3)ccc2O[C@@H](C)CCCCO[C@@H]1CN(C)C(=O)Cc1ccccc1`, “inactive”. As for `C[C@@H]1CCCCO[C@H](CN(C)Cc2ccccc2)[C@H](C)CN([C@H](C)CO)C(=O)c2cc(NS(=O)(=O)c3ccc(Cl)cc3)ccc2O1`, the entry is “active”; as for `COc1ccc(C=CC(=O)c2ccccc2)cc1`, “active”.

Take `COc1cc2c(cc1OC)-c1onc(-c3ccc(OCCO[Si](C(C)C)(C(C)C)C(C)C)cc3)c1CCCN(C[C@@H](C)OC(=O)NCCCCCC(=O)NO)CC2`: the cytotoxicity call is “active”. As for `COc1ccccc1N1CCN(CC(O)COc2cccc3ccccc23)CC1` (configuration not stated), the entry is “active”; as for `C[C@@H]1CCCCO[C@@H](CN(C)Cc2ccc3c(c2)OCO3)[C@H](C)CN([C@H](C)CO)C(=O)c2cc(NC(=O)Nc3ccc(C(F)(F)F)cc3)ccc2O1`, “active”. As for `COc1cc(N2CCC(O)CC2)ccc1Nc1cc(Nc2ccccc2S(=O)(=O)C(C)C)c2cc[nH]c2n1`, the entry is “inactive”; as for `C[C@@](Cc1ccccc1)(NC(=O)CN)c1ccccc1`, “inactive”; as for `Cc1cc2nc3c(=O)[nH]c(=O)nc-3n(CC(O)C(O)C(O)COP(=O)([O-])O)c2cc1C.[Na+]` (configuration not stated), “active”.

In the case of `COc1ccc(CN(C)C[C@H]2OCCCC[C@@H](C)Oc3ccc(NC(=O)c4ccccc4)cc3C(=O)N([C@@H](C)CO)C[C@H]2C)cc1`, the cytotoxicity call is “inactive”. As for `CC(C)c1ccccc1OC[C@@H](O)CN`, the entry is “inactive”.

Regarding `C[C@H](CO)N1C[C@H](C)[C@H](CN(C)Cc2ccc(-c3ccccc3)cc2)Oc2ccc(NC(=O)Nc3ccc(C(F)(F)F)cc3)cc2C1=O`, the cytotoxicity call is “active”. As for `C[C@@H]1CCCCO[C@@H](CN(C)Cc2ccc(C(F)(F)F)cc2)[C@H](C)CN([C@H](C)CO)C(=O)c2cc(NC(=O)Cc3ccccc3)ccc2O1`, the entry is “inactive”; as for `C[C@@H]1CN([C@H](C)CO)S(=O)(=O)c2ccc(C#CC3CC3)cc2O[C@H]1CN(C)Cc1cccc(F)c1`, “inactive”; as for `COc1ccc(NC(=O)N(C)C[C@@H]2Oc3ccc(NC(=O)Nc4ccc(C(F)(F)F)cc4)cc3CC(=O)N([C@H](C)CO)C[C@@H]2C)cc1`, “inactive”.

`CC(C)NC(=O)Nc1ccc2c(c1)CC(=O)N([C@@H](C)CO)C[C@H](C)[C@@H](CN(C)Cc1ccc(C(=O)O)cc1)O2`: the cytotoxicity call is “inactive”. As for `C[C@@H]1CN([C@@H](C)CO)C(=O)c2cc(NC(=O)c3ccccc3)ccc2O[C@@H](C)CCCCO[C@@H]1CN(C)S(=O)(=O)c1ccc(Cl)cc1`, the entry is “inactive”; as for `Cl.N=C(N)n1cccn1`, “inactive”. Take `C[C@@H]1CN([C@@H](C)CO)C(=O)c2cccc(NS(C)(=O)=O)c2O[C@@H]1CN(C)C(=O)Nc1ccc(F)cc1`: the cytotoxicity call is “inactive”. As for `C[C@@H]1CCCCO[C@@H](CN(C)CC2CCCCC2)[C@@H](C)CN([C@H](C)CO)C(=O)c2cc(NC(=O)CCCN(C)C)ccc2O1`, the entry is “inactive”; as for `COc1ccc(S(=O)(=O)N2C[C@H](O)COC[C@@H]3O[C@H](CC(=O)NCCCN(C)C)CC[C@H]32)cc1`, “inactive”.

As to `C[C@H]1CN([C@@H](C)CO)S(=O)(=O)c2ccc(-c3ccc(C(=O)N(C)C)cc3)cc2O[C@@H]1CN(C)C(=O)Cc1ccccn1`, the cytotoxicity call is “inactive”. As for `COc1ccc([Si](C)(C)[C@@H]2[C@@H](CC(=O)N3Cc4ccccc4C[C@H]3CO)O[C@]3(C(=O)N(Cc4cccc(N5CCC5=O)c4)c4ccccc43)[C@H]2C)cc1`, the entry is “inactive”. As for `COc1cccc(S(=O)(=O)N(C)C[C@@H]2Oc3ncc(C#CCC(C)C)cc3C(=O)N([C@H](C)CO)C[C@H]2C)c1`, the entry is “inactive”; as for `C[C@H]1CN([C@@H](C)CO)C(=O)c2cc(NC(=O)Nc3ccc(C(F)(F)F)cc3)ccc2O[C@H]1CN(C)Cc1ccc(C(F)(F)F)cc1`, “inactive”; as for `O=C(O)c1oc2ccccc2c1CSc1ccc(Cl)cc1`, “inactive”.

On to `COc1cccc(C(=O)Nc2ccc3c(c2)C(=O)N(C)[C@@H]2CC[C@@H](CC(=O)NCC4CC4)O[C@@H]2CO3)c1`, for which the cytotoxicity call is “inactive”. As for `O=C(C[C@H]1CC[C@H]2[C@@H](COC[C@@H](O)CN2S(=O)(=O)c2ccc(F)cc2)O1)N[C@@H]1CCN(Cc2ccccc2)C1`, the entry is “inactive”. Next, `C[C@@H]1CN([C@H](C)CO)C(=O)c2cc(NC(=O)c3ccncc3)ccc2O[C@H]1CN(C)Cc1ccc2c(c1)OCO2`: “inactive”.

As for `COc1cccc(S(=O)(=O)Nc2ccc3c(c2)[C@H]2C[C@H](CC(=O)N4CCCCC4)O[C@@H](CO)[C@H]2O3)c1`, the cytotoxicity call was “inactive”. With `CC(C)(C(=O)O)c1ccc(C(O)CCCN2CCC(C(O)(c3ccccc3)c3ccccc3)CC2)cc1.Cl` (configuration not stated), the cytotoxicity call was “inactive”.

In the case of `C[C@@H]1CCCCO[C@H](CN(C)Cc2ccc(C(=O)O)cc2)[C@H](C)CN([C@@H](C)CO)C(=O)c2cc(NC(=O)Nc3cccc4ccccc34)ccc2O1`, the cytotoxicity call is “inactive”.

The record behind these values is the antibiotic and cytotoxicity screens of Wong et al. (2023).
